Rows were chosen to be rich in hits. Some 11% of all compounds tested hit in one or more screens of this group.
AMA1-RON2 inh = AMA1-RON2 (P. falciparum) interaction inhibition; AlphaScreen AMA1-biotinylated RON2 peptide binding; Potency, µM (titrated, usually from 58.2 µM), for inactives: top-dose activity change, negative = inhibition, hits mostly inhibitors; 360,000 compounds, 0.2% hits; AID 720542;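 further: 0% = vehicle wells and -100% = peptide control; nearly all actives have a fitted effect of over 45% in size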
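AMA1 (3D7) with his tag at 25 nM final met compounds first, then biotinylated RON2 peptide at 25 nM; detection used donor plus acceptor beads, 10 µg/mL apiece, read by AlphaScreen after 30 min at room temperature.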
HCV inhibitor = blocks hepatitis C virus; Huh7.5.1 HCVcc-Cre infection, luciferase reporter, 44 h; Potency, µM (top dose mostly 41.8 µM), for inactives: top-dose activity change, negative = inhibition, most hits filed as inhibitors; 340,000 compounds, 3.4% hits; AID 651820
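Luciferase read-out (15 sec integration) after a 15 min room-temperature substrate step quantifies HCVcc-Cre infection. Cells, 1,000 per well, had compound added 4 h post-plating, then virus at ~0.5 moi, and were cultured 44 h.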
Pf growth 96h = P. falciparum growth inhibition at 96 hours | P. falciparum luciferase reporter growth, 96 h | Potency, µM (top dose mostly 28.7 µM), without a hit: at the highest dose activity change, negative = inhibition, usual class: inhibitors | 320,000 compounds, 6.9% hits
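Parasite growth measured via integrated firefly luciferase reporter in P. falciparum. Infected erythrocytes at 2% hematocrit, 0.05% parasitemia final were treated 96 hours at 37 C under 5% CO2, and luminescence was read.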
AmpC detergent = inhibitors of E. coli AmpC beta-lactamase with detergent; P00811; AmpC hydrolysis of nitrocefin, absorbance 480 nm, 0.01% Triton; Potency, µM (titrated, usually from 114 µM), inactives show top-dose activity change, negative = inhibition, usual class: inhibitors; 370,000 compounds, 0.041% hits;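 further: 0% = no-compound wells and -100% = no-enzyme wells; nearly all actives have a fitted effect of over 25% in size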
Target sequence (P00811 whole entry, looked up): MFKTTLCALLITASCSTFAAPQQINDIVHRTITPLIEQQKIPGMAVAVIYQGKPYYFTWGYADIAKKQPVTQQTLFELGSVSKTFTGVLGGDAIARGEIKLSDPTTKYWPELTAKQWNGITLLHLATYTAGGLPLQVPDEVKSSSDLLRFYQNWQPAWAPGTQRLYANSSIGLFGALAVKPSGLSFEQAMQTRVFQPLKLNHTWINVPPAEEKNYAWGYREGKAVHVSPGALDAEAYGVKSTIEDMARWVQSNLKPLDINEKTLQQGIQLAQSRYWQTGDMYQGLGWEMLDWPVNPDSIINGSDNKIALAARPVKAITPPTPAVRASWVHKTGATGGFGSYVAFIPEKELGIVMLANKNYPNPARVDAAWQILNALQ
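AmpC (5.3 nM in the dispensed reagent) in 20 mM phosphate pH 7.0 with 0.01% (detergent screen) or 0.0001% Triton X-100 was preincubated with compounds for 15 min at room temperature. Nitrocefin was then added from an 800 uM solution, and hydrolysis was followed at 480 nm.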
AmpC inh no detg = blocks E. coli AmpC beta-lactamase in detergent-free assay; Potency, µM (doses to about 57.1 µM), inactives show at the highest dose activity change, negative = inhibition, usual class: inhibitors; AmpC nitrocefin hydrolysis, absorbance 480 nm, 0.0001% Triton; 330,000 compounds, 0.52% hits; AID 485341;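 further: plate controls were no compound for no effect and no enzyme for full effect; nearly all actives have a fitted effect of over 20% in size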
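AmpC (5.3 nM in the dispensed reagent) in 20 mM phosphate pH 7.0 with 0.01% (detergent screen) or 0.0001% Triton X-100 was preincubated with compounds for 15 min at room temperature. Nitrocefin was then added from an 800 uM solution, and hydrolysis was followed at 480 nm.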
Pf growth 48h = inhibits P. falciparum growth in the first generation, 48 h | P. falciparum luciferase growth in erythrocytes, 48 h | 310,000 compounds, 5.9% hits | Potency, µM (top dose mostly 28.7 µM), for inactives: at the top dose activity change, negative = inhibition, actives largely listed as inhibitors | AID 504832
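Parasite viability was followed by luminescence of a genomically integrated firefly luciferase. Cultures held 0.1% parasitemia at 2% hematocrit (final), incubated under 5% CO2 at 37 C.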
Numbers without * were called inactive; ? = inconclusive; / = no result shown. The call rests on the fitted dose curve; in most records, active means well fitted curve in the direction sought with a large enough effect; inconclusive means small, poorly fitted or top-dose-only effect, or another doubt; inactive means no such curve, though single readings can be large; an effect the other way counts as inactive or inconclusive. Unless noted, on the % scale 0 is the no-effect control and ±100 the full control effect; potency means the concentration at half of the fitted maximal effect.

SMILES	AMA1-RON2 inh	HCV inhibitor	Pf growth 96h	AmpC detergent	AmpC inh no detg	Pf growth 48h
O=C(CSc1ncc2c(n1)-c1ccc(Cl)cc1N(Cc1ccccc1)S2(=O)=O)Nc1ccccc1C(F)(F)F	/	/	/	7%	/	/
COc1ccc([C@H]2CC(=O)C=C(c3ccc(F)cc3OCc3ccccc3)C2)cc1	9%	?	-21%	2%	-19%	?
COc1cc(OC)cc(C(=O)c2c(C)c(C#N)c3ccccn23)c1	-1%	?	?	5%	-21%	8.3µM*
COc1ccccc1CNC(=O)COCc1cc(-c2cccs2)on1	/	/	/	16%	/	/
COc1ccc(-c2nc(SCC(=O)NCc3ccco3)c(-c3ccccc3)[nH]2)cc1OC	-23%	?	?	-14%	-3%	/
CCOc1cc(CNCCc2ccc(S(N)(=O)=O)cc2)ccc1OCc1ccc(Cl)cc1	-11%	?	?	?	10%	9.3µM*
Cc1nc2cc(NC(=O)NCc3ccco3)ccc2o1	0%	18%	/	2%	0.35µM*	41%
CC(=O)Nc1ccc(C2=NNC(=Nc3cccc(S(=O)(=O)N(C)C)c3)SC2)cc1	19%	?	?	-1%	34%	?
O=C(Nc1nc(-c2ccccn2)cs1)c1ccc(Br)s1	59%	2.2µM*	/	0%	-16%	?
CC(C)(C)N=C1NN=C(c2ccc(S(=O)(=O)N3CCCCC3)cc2)CS1	57%	?	?	6%	-27%	3.7µM*
Cc1c(-c2nsc(NC(=O)c3cccs3)n2)nnn1-c1ccc(Cl)cc1	/	/	/	1%	/	/
CCO[C@@H]1OC(C(=O)NCc2nc3ccccc3[nH]2)=C[C@H](c2ccc(C(F)(F)F)cc2)[C@H]1CCCO	20%	-14%	12µM*	-6%	122%	?
Cc1ccc(-n2nc3c(=O)n(CC(=O)NCCC(C)C)nc(C)c3c2C)cc1	/	/	/	20%	/	/
Oc1ccc(C[C@H]2CNCCN2CCc2cc(C(F)(F)F)cc(C(F)(F)F)c2)cc1	-4%	?	?	?	61%	9.3µM*
Cc1cc(C)cc(NC(=O)CSc2nc3ccccc3nc2N2CCCCC2)c1	20%	0%	9.3µM*	?	-32%	?
C#CCOCCOCCOCCNc1nc(N2CCN(C(=O)Cn3cc(CCCCN)nn3)CC2)nc(N2CCN(C(=O)[C@H]([C@@H](C)CC)n3cc(CCCCN)nn3)CC2)n1	-4%	19%	77%	?	236%	-6%
CCc1ccc(C2c3c(-c4ccccc4O)n[nH]c3C(=O)N2Cc2ccncc2)cc1 (centres undefined)	/	/	/	-6%	/	/
Cc1cncc(C(=O)O)[n+]1[O-]	/	/	5%	/	/	-7%
CCN(C(=O)CSc1nc2ccccc2n1CC(=O)N1CCCC(C)C1)c1ccccc1 (centres undefined)	/	/	/	-2%	/	/
COc1ccc(C)cc1NC(=O)C(Sc1nncn1C)c1ccccc1 (centres undefined)	5%	-4%	46%	-8%	54%	-16%
COc1cccc(CNC(=O)Cc2ccc(NC(=O)N3CCCCc4ccccc43)cc2)c1OC	/	/	/	3%	/	/
CCOC(=O)C1CCCN(C(=O)c2ccc3nc(-c4ccccc4)c(-c4ccccc4)nc3c2)C1 (centres undefined)	-15%	-15%	13µM*	-3%	210%	?
CCC1CN(C(=O)N2CCC(C(=O)NCc3cccs3)CC2)c2ccccc2O1 (centres undefined)	/	/	/	21%	/	/
CCOC(=O)N1CCN(C(=O)c2ccc3nc(N4CCCCC4)sc3c2)CC1	-19%	-10%	10µM*	-3%	79%	-3%
O=C(NCCc1c[nH]c2ccccc12)C(=O)NCC1OCCCN1S(=O)(=O)c1ccccc1 (centres undefined)	-4%	?	?	-6%	?	9.3µM*
SMILES	AMA1-RON2 inh	HCV inhibitor	Pf growth 96h	AmpC detergent	AmpC inh no detg	Pf growth 48h
CCN(CC)c1ccc(-c2n[nH]c(=S)n2-c2ccccc2)cc1	39%	11µM*	?	7%	-25%	-27%
CC(C)(C)C(=O)Nc1nc2cc3c(cc2s1)OCO3	?	?	170%	7%	-15%	135%
COc1ccc(S(=O)(=O)N2CCN(Cc3nc4ccc(C)cc4o3)CC2)cc1	/	/	/	5%	/	/
COc1ccc(-c2[nH]c(-c3cccc(OC)c3)nc2SCC(=O)NC2CCCC2)cc1	?	?	3.3µM*	9%	23%	-20%
CCOC(=O)c1c(CSc2ccccc2)n(C)c2ccc(O)c(CN3CCOCC3)c12	-12%	-28%	?	-5%	115%	?
CN(C(=O)CNC(=O)OCc1ccccc1)c1ccc(Br)cc1C(=O)c1ccccc1Cl	-7%	?	-79%	0%	-6%	?
COc1ccc(S(=O)(=O)N2CCCCCC2)cc1NC(=O)Cc1cccc(C(F)(F)F)c1	-1%	/	/	/	/	/
CCOC(=O)c1c(-c2ccccc2)[nH]c2ccc(O)cc12	20%	11µM*	/	2%	-26%	-6%
O=C1C2C3C=CC(C3)C2C(=O)N1CCN1CCN(S(=O)(=O)/C=C/c2ccccc2)CC1 (centres undefined)	-3%	-24%	5.9µM*	-8%	100%	-3%
Cc1[nH]c2ccccc2c1/C=N/NC(N)=S	69%	-11%	?	4%	-26%	30%
O=C(CN1CCN(S(=O)(=O)/C=C/c2ccccc2)CC1)Nc1ccccc1N1CCOCC1	-10%	-29%	3.7µM*	1%	28%	?
Cc1ccc(-c2nnc(NCc3nc4ccccc4[nH]3)c3ccccc23)cc1S(=O)(=O)N1CCOCC1	6%	?	2.6µM*	-7%	24%	12µM*
NC(=O)[C@@H]1CC2(CC(c3cccc(NC(=O)COc4ccc(Cl)cc4)c3)=NO2)CN1C(=O)COc1ccc(Cl)cc1 (some centres undefined)	-23%	10µM*	?	-3%	45%	?
N#C/C(=C/c1cn(-c2ccccc2)nc1-c1cccc(S(=O)(=O)N2CCOCC2)c1)C(=O)NCc1ccco1	8%	-25%	-27%	3%	-25%	-8%
CCOc1cc(/C=C/c2nc3ccccc3c(=O)[nH]2)ccc1O	-4%	-17%	-2%	0%	-8%	/
Cc1cccc(C#Cc2ccccc2)n1	5%	1.1µM*	154%	?	-8%	102%
COc1ccc(-n2ccnc(NCc3ccc(C)cc3)c2=O)cc1OC	/	/	/	6%	/	/
C[N+](C)(C)CCCCCC[N+](C)(C)C	-1%	-3%	-13%	/	/	5%
